From PubChem BioAssay (NCI) come the findings set out here.

About 83,000 compounds went through this panel and 20% of them were active in at least one assay; those are over-represented in the sample as a whole.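 Activity criterion: percent growth below 10, measured after cells in 96-well plates were exposed to a single compound concentration for 48 hours.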 A number with no mark means an inactive call. Activity calls are given as the source filed them.

The test system of the assay is HCC-2998 colon. Put plainly: NCI-60 one-dose screen, 48 h (100 = growth as untreated, 0 = no growth, -100 = all killed). To be noted: 10 µM unless noted. How it is done:
Growth inhibition of the HCC-2998 human tumor cell line is measured as a screen for anti-cancer activity. Cells are grown in 96 well plates and exposed to the test compound for 48 hours. Compounds are tested at a single concentration, which is 10^-5 M for most compounds. The reported endpoint is percent growth (GI% or GIPRCNT), where numbers from 0 - 100% represent growth inhibition, and numbers from -100% - 0 represent cell death. For example, a value of 40 represents 60% growth inhibition. A value of 0 means no net growth occurred over the course of the experiment. A value of -40 indicates 40% of cells at the beginning of the experiment died by the end of the experiment. A value of -100 means all cells are dead at the end of the experiment.
NCI-60 Human Tumor Cell Lines Screen was performed using the standard one-dose NCI protocol, which is described in more detail at https://dtp.cancer.gov/discovery_development/nci-60/default.htm.
Compounds with GIPRCNT values below 10 were considered active. Activity score was based on GIPRCNT using the following formula: […]
Score is 0 for GIPRCNT values of 100 or above, 50 for GIPRCNT values of 0, and 100 for GIPRCNT values of -100.
For `COc1ccc2c(c1)cn1c3ccc(O)cc3[nH]c(=O)c21`, the growth is 11.8%.

On to `O=c1oc2ccc3ccccc3c2cc1-c1ccnc2[nH]c(=S)[nH]c(=O)c12`, for which the growth is 101%.

In the case of `C=CCN(C)C`, the growth is 110%.

For `O=C(Nc1ccc(-n2cc(-c3ccncc3)c(-c3ccc(Cl)c(O)c3)n2)cc1)c1ccc(Cl)c(Cl)c1`, the growth is 10.1%.

Take `Cc1ccc(NCc2cn(-c3ccc(C(=O)O)cc3)nc2-c2ccc(C(=O)O)cc2)cc1`: the growth is 101%.

Regarding `COc1ccc(Cn2cc3c(c2)-c2oncc2CC3)cc1OC`, the growth is -37.5% (active).

For `CNc1nc2ncn(C)c2c(=O)[nH]1`, the growth was 90.7%.

`c1cc[c]([Bi]([c]2ccccc2)[c]2ccccc2)cc1`: the growth is 96.5%.

With `COc1cc(NC(=O)CSc2nc3ccc(Cl)cc3c(=O)n2-c2ccc(F)cc2)cc(OC)c1OC`, the growth was 105%.

Consider `N=C(N)N=Nc1ccc(NN=C(N)N)c2ccccc12`, for which the growth is 106%.

With `COC(=O)c1ccc2[nH]c(O)c(C(=Nc3ccc(N(C)C(=O)CN4CCN(C)CC4)cc3)c3ccc(C)cc3)c2c1`, the growth was 9.34% (active).

As for `COC(=O)[C@H](Cc1cn(C)cn1)NC(=O)[C@@H](NC(=O)Nc1cc(C(F)(F)F)cc(C(F)(F)F)c1)C(C)(C)C`, the growth was -94.2% [100 µM] (active).

Take `O=C(Nc1ccc(-n2cc(-c3ccncc3)c(-c3ccc(Cl)c(O)c3)n2)cc1)Nc1ccc(Cl)c(C(F)(F)F)c1`: the growth was 0.686% (active).

In the case of `CCOc1ccc2nc3ccc(Cl)cc3nc2c1`, the growth was 70.5%.

As to `COc1cccc(Cn2cc3c(c2)-c2oncc2CC3)c1`, the growth is -32.4% (active).

As for `COc1cc(-c2nn(-c3ccc(NC(=O)Nc4ccc(Cl)c(C(F)(F)F)c4)cc3)cc2-c2ccncc2)ccc1Cl`, the growth is -2.15% (active).

In the case of `CCC(CCCN1C(=O)c2ccccc2C1=O)Nc1cc(OC)cc2cccnc12` (stereo not given), the growth is 147%.

As to `C/C(=N\Nc1cccc(Cl)n1)c1ccccn1`, the growth was 32.6%.

For the molecule `COc1ccc(-c2cc(C#N)c(NNC(C)=O)[nH]2)cc1`, the growth is 105%.

Take `O=C(O)CC1Cc2ccccc2C1C(=O)O` (stereo not given): the growth is 104%.

Regarding `CCCCCCCCCCCCc1ccc([N+](CC)(CC)CC)cc1`, the growth was 36.7%.

Regarding `NC(=O)CC(NC(=O)COc1ccc(Cl)cc1Cl)C(=O)O` (stereo not given), the growth was 109%.

On to `CCS(=O)(=O)OCCO[C@H]1Cc2cc3ccc(=O)oc3cc2OC1(C)C`, for which the growth was 109%.

As for `O=P(OCCCl)(OCCCl)C(O)c1ccccc1Cl` (stereo not given), the growth is 106%.

In the case of `O=C(NC1CCN(Cc2ccccc2)CC1)c1cc(-c2cccnc2)nc2ccc(Cl)cc12`, the growth was 64.9%.

On to `C[n+]1c2ccccc2c(Nc2ccc(NS(=O)(=O)CCCCN=C(N)N)cc2)c2ccc(N)cc21`, for which the growth is 40.6%.

As for `O=C1c2cc([N+](=O)[O-])ccc2-c2cc(Cl)c(NC(=O)C(F)(F)F)cc21`, the growth is 104%.

As for `Cc1ccc(C(=O)Nc2ccc(CN3CCN(C)CC3)c(C(F)(F)F)c2)cc1C#Cc1cnc(N)c2ccc(F)cc12`, the growth is -78.5% (active).

As to `Cc1nnc(-c2cc3c(ccc4ccccc43)oc2=O)c2cn(-c3ccc(Cl)cc3)nc12`, the growth was 97.3%.

Take `COC(=O)c1ccc(C(=Nc2ccc(N(C)C(=O)CN3CCN(C)CC3)cc2)c2c(O)[nH]c3ccc(C(=O)OC)cc23)cc1`: the growth was 54.5%.

As for `COc1ccc(-c2nc(SCC(C)C)nc(Nc3ccc(C(=O)O)cc3)c2C#N)cc1`, the growth was 97.7%.

With `Cc1ccc2c(c1)C(=O)CCS2`, the growth was 99.6%.

In the case of `O=C(/C=C/c1cccc(O)c1)c1cccc(-n2cc(-c3ccc(Cl)cc3)[nH]c2=O)c1`, the growth is -64.4% (active).

On to `COc1cc2oc(-c3ccc(NC(=O)c4ccccc4)cc3)cc(=O)c2c(OC)c1OC`, for which the growth was 89.8%.

Turning to `N#CCCCCCCCCCCC#N`, the growth was 95%.

On to `CCCCCCC(=O)C(C)C`, for which the growth is 105%.

For the molecule `CC(=O)Nc1ccc(CC#N)cc1Br`, the growth was 96.7%.

`CCCCCCNC(=O)Oc1ccc(/C(=C(/C)Cc2ccc(OC)cc2)c2ccc(OCCN(C)C)cc2)cc1`: the growth is 52.4%.

On to `COc1ccc(-c2nnc(SCC(=O)Nc3ccc(C(=O)/C=C/c4cc(OC)c(OC)c(OC)c4)cc3)n2-c2ccccc2)cc1OC`, for which the growth was 8.22% [100 µM] (active).

For `CCCC(=O)NNc1[nH]c(-c2cc(OC)c(OC)c(OC)c2)cc1C(=O)OCC`, the growth is 95.3%.
